In the experiment the test system is PPARg:RXRa 90nM:30nM, anti-RXR (NR concentration 90 nM, RXRa partner concentration 30 nM). The experiment can be described thus: PBM binding z-score (relative to random genomic background probes); higher = stronger binding; sequences stand for … in GC…GCGATTGACAGCGTAGAATGAAGG
The gist of the method:
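Custom Agilent 4×180K protein-binding microarrays carried double-stranded probes, each with a 34-nt variable region. These regions held direct-repeat seeds, single-nucleotide variants, half-site ablations and random human genomic background sequences. Ligand-free nuclear receptor dimers were incubated on the arrays for 1 h, antibodies against each partner (one per run) detected binding, and scanned fluorescence was regression-normalized. Binding z-scores take the random background probes as reference.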
Sequence ATCTCTAGGTAAAGATAGTTCGGTGAATGCAAAT showed a PBM binding z-score of 0.213.

With TCTAGCAGTCCAGAGGGTCACTCAAGAGGTACGG, the PBM binding z-score was 1.63.

With CCTAGCAGGCCAATCTGGGACACTCAAGGCTTGA, the PBM binding z-score was -0.673.

Take TCTGACAGGTGAAGGTAACTCAGGTACGCAGTCG: the PBM binding z-score is 2.32.

As for TATACAGGCTCAAAGGCCAGAGTACGAATGTCGA, the PBM binding z-score was 1.4.

On to GGAACGAGGGCATTCGAGTTAATAGCATGGCGAT, for which the PBM binding z-score was determined as 1.09.

On to CCTACTGGGCCAATGGTCATTGATTCCAATGCTC, for which the PBM binding z-score is 6.38.

With GCTGCTAGGTCAACTGATGGTCGGCTAAAGCTCG, the PBM binding z-score was found to be 1.99.

On to ACTCGGAGGACCAAGGTCAGAGCTACGCCAGTGA, for which the PBM binding z-score is 0.773.

With GGAACGAAGGCAAAGTTGATAGCATCTGTCGACG, the PBM binding z-score was 4.01.

GGAACGAGGGCATGCGAGTTGATAGCATGGCGAT returned a PBM binding z-score of 0.117.

As for TCTTGTAGATCACGCAGGTTAAGAAAGCCTGAGT, the PBM binding z-score was determined as 1.89.

TCTTGTAGAACAAGCAGGTTAAGAAAGCCTGAGT had a PBM binding z-score of 1.82.

Sequence AATACCGGGTCATCGTAGGCCAGAGTACGCACAG gave a PBM binding z-score of 3.89.

In turn, CCTAGCAGGCCAATCTGAGTCACTCAAGGCTTGA had a PBM binding z-score of -1.25.

The sequence AGTCAAAGTTCATCTAGGTAAGGTAAGATATGCT registered a PBM binding z-score of 5.66.

As for AGAACAAGGGCAATGAGTTGATAGCACGGGTGGC, the PBM binding z-score is -0.176.

For the sequence CAAACTAGGGCACAGAGGTCAAAGTCCGTGCGTA, the PBM binding z-score stood at 6.59.

For the sequence ATCGAAAGGTCGACGGGGTGAGTATACACCGTTT, the PBM binding z-score stood at 2.28.

On to TAGCCGAGGTCATGGGCCAGTATACCACGCGAAC, for which the PBM binding z-score was 5.67.

In turn, TCTAGTTGGTCACGGAGGTAACACACGACGGGTA registered a PBM binding z-score of 2.25.

CCTACTGGGCCAGGGTCATTGATCAGTCAAAGCA displayed a PBM binding z-score of 2.87.

Values taken from the supplement of paper PMC6555819.
